Test results reported in PubChem BioAssay AID1159580 (chemical genetic matrix, 2015).
In all, about 5,500 compounds went through this assay and about 2,000 (36%) were called active. Inconclusive results (about 18%) are left out. Rule as the data show it: active = normalized growth mostly below about 0.91 (no sharp cut-off); inconclusive = no clear call, values can overlap the other calls; inactive = mostly above about 0.92. Some of the results follow.

Assay: chemical genetic growth profiling, strain panel (AID 1159580);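 also: tested at 20 µM; growth read once vehicle control cultures reached saturation at 30 °C; 1 = growth at the plate median or of vehicle wells; lower values mean less growth of the strain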
Settings: S. cerevisiae deletion strains, growth OD

Measured: normalized growth

O=c1cc(CSc2ccc(Cl)cc2)c2ccc(O)cc2o1
inactive: locus YAR019C, strain CDC15, hits give low values 0.937 | locus YBL105C, strain PKC1, hits give low values 0.963 | locus YBR135W, strain CKS1, hits give low values 0.944 | locus YBR136W, strain MEC1, hits give low values 0.949 | locus YBR160W, strain CDC28, hits give low values 0.96 | locus YDL017W, strain CDC7, hits give low values 0.964 | locus YDL028C, strain MPS1, hits give low values 0.956 | locus YDL101C, strain DUN1, hits give low values 0.974 | locus YDL108W, strain KIN28, hits give low values 0.955 | locus YDL132W, strain cdc53, hits give low values 0.944 | locus YDL214C, strain PRR2, hits give low values 0.738 | locus YDR052C, strain DBF4, hits give low values 0.962 | locus YDR054C, strain cdc34, hits give low values 0.937 | locus YDR226W, strain ADK1, hits give low values 0.959 | locus YFL009W, strain cdc4, hits give low values 0.935 | locus YFL029C, strain CAK1, hits give low values 0.943 | locus YFR003C, strain YPI1, hits give low values 0.959 | locus YFR019W, strain FAB1, hits give low values 0.826 | locus YFR028C, strain CDC14, hits give low values 0.954 | locus YGR092W, strain DBF2, hits give low values 0.63 | locus YHR205W, strain SCH9, hits give low values 0.759 | locus YIL147C, strain SLN1, hits give low values 0.95 | locus YJL128C, strain PBS2, hits give low values 0.92 | locus YJL157C, strain FAR1, hits give low values 0.737 | locus YJR016C, strain ILV3, hits give low values 0.945 | locus YJR066W, strain TOR1 (second series), hits give low values 0.738 | locus YJR066W, strain TOR1, hits give low values 0.534 | locus YKL193C, strain SDS22, hits give low values 0.947 | locus YLR133W, strain CKI1, hits give low values 0.747 | locus YMR001C, strain CDC5, hits give low values 0.944 | locus YMR205C, strain PFK2 (second series), hits give low values 0.748 | locus YMR277W, strain FCP1, hits give low values 0.928 | locus YNL006W, strain LST8, hits give low values 0.958 | locus YNL020C, strain ARK1, hits give low values 0.719 | locus YNL161W, strain CBK1, hits give low values 0.947 | locus YNL207W, strain RIO2, hits give low values 0.946 | locus YNL222W, strain SSU72, hits give low values 0.944 | locus YNL307C, strain MCK1 (second series), hits give low values 0.686 | locus YOL078W, strain AVO1, hits give low values 0.939 | locus YOL136C, strain PFK27, hits give low values 0.748 | locus YOR061W, strain CKA2, hits give low values 0.712 | locus YOR329C, strain SCD5, hits give low values 0.955 | locus YPL209C, strain IPL1, hits give low values 0.955 | locus YPR025C, strain CCL1, hits give low values 0.952 | locus YPR106W, strain ISR1, hits give low values 0.952 | locus YPR111W, strain DBF20, hits give low values 0.951 | strain NNK1, hits give low values 0.948 | strain TSCII, hits give low values 0.934
active: locus YDR477W, strain SNF1, hits give low values 0.674 | locus YER123W, strain YCK3, hits give low values 0.565 | locus YER133W, strain GLC7, hits give low values 0.572 | locus YGR040W, strain KSS1, hits give low values 0.631 | locus YGR052W, strain FMP48, hits give low values 0.436 | locus YHR030C, strain SLT2, hits give low values 0.452 | locus YHR079C, strain IRE1, hits give low values 0.405 | locus YHR082C, strain KSP1, hits give low values 0.472 | locus YJL095W, strain BCK1, hits give low values 0.432 | locus YKL048C, strain ELM1, hits give low values 0.656 | locus YKL067W, strain YNK1, hits give low values 0.732 | locus YKL101W, strain HSL1, hits give low values 0.682 | locus YKL203C, strain TOR2, hits give low values 0.66 | locus YLR113W, strain HOG1, hits give low values 0.265 | locus YLR403W, strain SFP1, hits give low values 0.639 | locus YML070W, strain DAK1, hits give low values 0.666 | locus YNL183C, strain NPR1, hits give low values 0.434 | locus YOR119C, strain RIO1, hits give low values 0.654 | locus YOR231W, strain MKK1, hits give low values 0.444 | locus YPL031C, strain PHO85, hits give low values 0.497 | locus YPL153C, strain RAD53, hits give low values 0.442 | locus YPL204W, strain HRR25, hits give low values 0.574 | locus YPL256C, strain CLN2, hits give low values 0.41
